An excerpt weighted towards active compounds, which were near 0.67% of everything screened.
TcdB GH inh – TcdB glycohydrolase inhibition | AID 652162 | hit rate 0.24% among 350,000 | inhibition, % at 9.99 µM | TcdB glycohydrolase enzymatic assay, plate reader; in the data active = inhibition above about 10%
Sa ugtP lethal – growth inhibition of S. aureus ugtP deletion strain; S. aureus RN4220 ugtP deletion, OD600 growth, 16 h; growth inhibition, % (concentration not given with the values); hit rate 0.54% among 330,000; AID 1259309; in the data active = growth inhibition above about 68%;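 also: plate controls were untreated wells for no effect and antibiotic for full effect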
RN4220 kill – kills Staphylococcus aureus RN4220; hit rate 0.33% among 330,000; S. aureus RN4220 growth, OD600, 16 h; AID 1259311; inhibition, % (test concentration not listed); in the data active = inhibition above about 85%;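 also: plate controls were untreated cells for no effect and reference antibiotic for full effect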
Vc quorum ag – inducers of Vibrio cholerae quorum light production without autoinducers; V. cholerae BH1578 lux reporter, luminescence, 6 h; activation, % at 18.7 µM; hit rate 0.16% among 350,000; AID 588436; in the data active = activation mostly above about 9.7%, no sharp cut-off
The depositor's hits bear a star; ! = not active in a repeat.

Results for COc1ccc(C(=O)N2CCOCC2)cc1S(=O)(=O)N1CCCc2ccccc21 ?
TcdB GH inh: 11.9*; Sa ugtP lethal: 5.1; RN4220 kill: 6.8; Vc quorum ag: 0.1

Results for CCN1/C(=C/C=C/c2oc3ccc(-c4ccccc4)cc3[n+]2CC)Oc2ccc(-c3ccccc3)cc21 ?
TcdB GH inh: 1.2; Sa ugtP lethal: 99.6*; RN4220 kill: 97.2*; Vc quorum ag: 0.5

What do the screens show for `CC(=NOC(=O)c1c(-c2ccccc2Cl)noc1C)c1nccs1`?
Sa ugtP lethal: 9.1; RN4220 kill: 4.8

Results for O=C(NC(Nc1nc2ccc([N+](=O)[O-])cc2s1)(C(F)(F)F)C(F)(F)F)c1ccccc1Cl ?
TcdB GH inh: 0.4; Sa ugtP lethal: 98.5*; RN4220 kill: 100.0*; Vc quorum ag: -0.3

How did O=C(CN1CCCc2ccccc21)NN=Cc1ccc(O)cc1O do in these assays?
Sa ugtP lethal: 3.1; RN4220 kill: 5.2

Results for COC(=O)[C@]1(Cc2ccccc2)NC(c2ccc(-c3ccc(OC)cc3)cc2)C2C(=O)N(C)C(=O)C21 (stereo not given in full) ?
Sa ugtP lethal: -12.8; RN4220 kill: 4.5

How did COc1ccccc1-c1cc(C(=O)NN=Cc2sccc2C)c2ccccc2n1 do in these assays?
Sa ugtP lethal: 6.2; RN4220 kill: -4.1

How did Fc1ccc(-[n+]2nc(Nc3ccccc3)sc2-c2c(Cl)cccc2Cl)cc1 do in these assays?
TcdB GH inh: 1.1; Vc quorum ag: inactive

How did CSc1nnc(C(C)(C)C)c(=O)n1N=Cc1ccccc1 do in these assays?
Sa ugtP lethal: 4.9; RN4220 kill: 2.8

How did NC(=O)c1ccsc1NC(=O)c1ccc([N+](=O)[O-])o1 do in these assays?
TcdB GH inh: 0.0; Sa ugtP lethal: 100.0*; RN4220 kill: 100.1*; Vc quorum ag: inactive

What do the screens show for `CCOC(=O)c1ccc(N=c2sc(C(=O)OC)cc(=O)n2CCCN2CCOCC2)cc1`?
TcdB GH inh: 11.0*!; Sa ugtP lethal: -1.2; RN4220 kill: -11.3; Vc quorum ag: -0.6

What do the screens show for `O=c1nc(NN=Cc2ccco2)cn[nH]1`?
Sa ugtP lethal: 5.7; RN4220 kill: 2.4

How did C(=Nn1cnnc1)c1ccc2c(c1)OCO2 do in these assays?
Sa ugtP lethal: 2.3; RN4220 kill: 2.0

How did CN(C(=O)C12CC3CC(CC(C3)C1)C2)C1(C)CCS(=O)(=O)C1 (stereo not given) do in these assays?
Sa ugtP lethal: -4.1; RN4220 kill: 8.2; Vc quorum ag: -0.2

How did Nc1c(Cl)ncnc1NCCc1ccc(O)cc1 do in these assays?
TcdB GH inh: 11.0*; Sa ugtP lethal: 2.6; RN4220 kill: 2.3; Vc quorum ag: -4.4

Results for CC(=NNC(N)=S)C1C2C3CC4C5CC(C42)C1C53 (stereo not given) ?
Sa ugtP lethal: 4.6; RN4220 kill: 5.6

Results for O=C(c1ccccc1)c1c2c(cc3sc4ccccc4[n+]13)-c1cccc3cccc-2c13 ?
Sa ugtP lethal: 100.3*; RN4220 kill: 100.4*; Vc quorum ag: -0.6

What do the screens show for `CCOC1OC(C(=O)N2CCN(Cc3ccc4c(c3)OCO4)CC2)=CC(c2csc3ccccc23)C1CCCO` (stereo not given)?
Sa ugtP lethal: 8.3; RN4220 kill: 4.3

What do the screens show for `Cc1cc(C=c2sc3nc4ccccc4n3c2=O)c(C)n1-c1ccc(C(=O)O)cc1`?
Sa ugtP lethal: 100.2*; RN4220 kill: 88.2

How did CCCOc1cccc(C(=O)NN=Cc2ccoc2)c1 do in these assays?
Sa ugtP lethal: 2.8; RN4220 kill: 1.4

What do the screens show for `C[C@@H](N)C(=O)NCC1CCC(C(=O)N[C@@H](Cc2ccccc2)C(=O)O)CC1` (stereo not given in full)?
Sa ugtP lethal: 7.5; RN4220 kill: 2.2

Results for NCCCCc1ccc2ccc3cccc4ccc1c2c34 ?
TcdB GH inh: 1.0; Sa ugtP lethal: 100.1*; RN4220 kill: 100.5*; Vc quorum ag: 1.8

Results for c1ccc(-c2nnc(SCC3CCCCO3)nc2-c2ccccc2)cc1 (stereo not given) ?
TcdB GH inh: 1.1; Sa ugtP lethal: 93.7*; RN4220 kill: 2.8; Vc quorum ag: -0.3

Results for O=C(Nc1nc2c(Cl)cccc2s1)c1ccc([N+](=O)[O-])o1 ?
TcdB GH inh: 0.1; Sa ugtP lethal: 100.4*; RN4220 kill: 99.9*; Vc quorum ag: 2.3

Results for CCN1CC2C3C(=O)N(Cc4ccccc4)C(=O)C3[C@](C)(C1=O)N2C(=O)c1ccccc1 (stereo not given in full) ?
Sa ugtP lethal: 0.4; RN4220 kill: 3.6

How did CC1(C)CC(NS(=O)(=O)OCC(Cl)(Cl)Cl)c2cc(C#N)ccc2O1 (stereo not given) do in these assays?
TcdB GH inh: 1.2; Sa ugtP lethal: 99.0*; RN4220 kill: 99.1*; Vc quorum ag: inactive

Results for O=c1[nH]c2ccccc2nc1C=Cc1ccc(O)cc1 ?
Sa ugtP lethal: 7.1; RN4220 kill: 6.7

What do the screens show for `Cc1sc2cc3c(c(C(=O)c4ccccc4)[n+]2c1C)-c1cccc2cccc-3c12`?
TcdB GH inh: 1.4; Sa ugtP lethal: 100.1*; RN4220 kill: 100.1*

Results for CCOC(=O)C1CCCCN1C(=O)C(=Cc1ccc(OC)cc1)c1ccc(OC)c(OC)c1 (stereo not given) ?
Sa ugtP lethal: 3.9; RN4220 kill: 4.3

Results for CC1NC(=CC(=O)c2ccccc2)N(O)C1(C)C (stereo not given) ?
Sa ugtP lethal: 6.5; RN4220 kill: 2.0

What do the screens show for `Cc1cccc(-c2cc3nc4c(c(N5CCOCC5)n3n2)CCCC4)c1`?
TcdB GH inh: 2.9; Sa ugtP lethal: -9.8; RN4220 kill: 6.9; Vc quorum ag: inactive

How did CN(C)C1C(=O)C(C(N)=O)=C(O)[C@@]2(O)C(=O)C3=C(O)c4c(O)cccc4[C@@](C)(O)C3CC12 (stereo not given in full) do in these assays?
Sa ugtP lethal: 100.0*; RN4220 kill: 100.5*

How did Cc1cc(C)cc(OC(=O)CCN2C(=O)c3ccccc3C2=O)c1 do in these assays?
TcdB GH inh: 1.6; Sa ugtP lethal: 84.4*; RN4220 kill: 3.7; Vc quorum ag: -17.1

How did Cc1ccc(-n2c(SCC(=O)O)nc3c(sc(=S)n3-c3ccc(C)c(C)c3)c2=O)cc1 do in these assays?
TcdB GH inh: 30.2*; Sa ugtP lethal: 6.8; RN4220 kill: 5.6; Vc quorum ag: inactive

How did O=C(CN1CCOCC1)NN=Cc1ccc(-c2cccc(Cl)c2Cl)o1 do in these assays?
Sa ugtP lethal: -5.6; RN4220 kill: 0.1

What do the screens show for `CC(=O)N[C@@H](Cc1c[nH]c2ccccc12)C(=O)OCC(=O)Nc1ccc2c(c1)OCO2`?
TcdB GH inh: 0.6; Sa ugtP lethal: 3.0; RN4220 kill: 2.8; Vc quorum ag: inactive

What do the screens show for `CCCC(=NNC(=O)C1CC1)c1ccccc1`?
Sa ugtP lethal: 7.4; RN4220 kill: 5.4
